This note sets out measurements from PubChem BioAssay AID2313 (Broad Institute, 2010).

The campaign covered roughly 22,000 compounds. About 460 (2.1%) were called active. Inconclusive results (about 2%) are left out. The full list was thinned out, with actives kept by preference. A number with no mark means an inactive call.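 The calls were made as follows: active = mean inhibition across valid replicates above about 65% (limit read from the data); inconclusive = mean under the limit, yet half or more replicates past it; inactive = the rest.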

The nature of the experiment: Shh-driven Gli reporter inhibition – luminescence, Shh-LIGHT2 cells, Gli-luciferase, primary screen (AID 2313).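 Also: pathway switched on by Shh-conditioned medium diluted 1 in 25 in low serum.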 The following applies: 30 h, stronger effect = higher value.
`C[C@H]1CN([C@@H](C)CO)C(=O)c2cccc(NS(=O)(=O)c3cccs3)c2O[C@H]1CN(C)C(=O)Nc1ccccc1`: the inhibition was 26.6%.

In the case of `COc1ccc(CN(C)C[C@H]2Oc3c(NS(=O)(=O)c4ccccc4)cccc3C(=O)N([C@H](C)CO)C[C@@H]2C)cc1`, the inhibition was -36.7%.

For the molecule `COc1ccc(NC(=O)N(C)C[C@@H]2OCCCC[C@@H](C)Oc3ccc(NS(=O)(=O)c4c(C)noc4C)cc3C(=O)N([C@H](C)CO)C[C@@H]2C)cc1`, the inhibition was -43%.

On to `CC1(C)C2CC[C@]3(C)C(C(=O)C=C4[C@@H]5C[C@@](C)(C(=O)O)CC[C@]5(C)CC[C@]43C)[C@@]2(C)CC[C@@H]1O` (stereo partly drawn), for which the inhibition was 66.5% (active).

In the case of `COc1ccc(CN2C(=O)CC(Cc3ccc(C)cc3)C2=O)cc1OC` (stereo not drawn), the inhibition is 4.43%.

For `Cc1ccc2nc(C)c3c(c2c1)N(c1ccccc1)CC3`, the inhibition was 34.9%.

With `C=CC1(C)C=C2CCC3C(C)(C)C(O[C@@H]4O[C@@H](CO)[C@H](O)[C@H]4O)CCC3(C)C2CC1O[C@@H]1O[C@H](C)[C@@H](OC)[C@H](O)[C@H]1O` (stereo partly drawn), the inhibition is -27.2%.

Turning to `C[C@@H]1CCCCO[C@@H](CN(C)C(=O)Nc2cccc3ccccc23)[C@@H](C)CN([C@H](C)CO)C(=O)c2cc(NS(C)(=O)=O)ccc2O1`, the inhibition was 33.2%.

Turning to `C[C@H]1CN([C@@H](C)CO)C(=O)Cc2cc(NC(=O)C3CC3)ccc2O[C@H]1CN(C)S(=O)(=O)c1ccc(Cl)cc1`, the inhibition is 30.4%.

With `C=C1C(=O)OC2/C=C(\C)CC3C=C(CC/C=C(\C)CCC12)C(=O)O3` (stereo not drawn), the inhibition was 39.9%.

Turning to `C[C@H](CO)N1C[C@H](C)[C@@H](CN(C)S(=O)(=O)c2ccc(Cl)cc2)Oc2ccc(NS(=O)(=O)c3cn(C)cn3)cc2C1=O`, the inhibition was 25.4%.

Regarding `CC(C)(C)c1ccc(Cn2c(=N)n(CC(=O)O)c3ccccc32)cc1`, the inhibition is -5.52%.

For the molecule `C/C=C(/C)C(=O)O[C@H]1CC(C)(C)C[C@H]2C3=CCC4[C@@]5(C)CC[C@H](O[C@@H]6O[C@H](C(=O)O)[C@@H](O[C@@H]7O[C@H](CO)[C@H](O)[C@H](O)[C@H]7O[C@@H]7O[C@H](CO)[C@@H](O)[C@H](O)[C@H]7O)[C@H](O)[C@H]6O[C@@H]6O[C@@H](C)[C@H](O)[C@@H](O)[C@H]6O)C(C)(C)C5CC[C@@]4(C)[C@]3(C)[C@@H](O)[C@@H](O)[C@@]12CO` (stereo partly drawn), the inhibition was 99.7% (active).

On to `O=c1c2ccccc2c(-c2ccccc2)nn1Cc1ccccc1`, for which the inhibition was 9.85%.

Regarding `Cc1ccc(S(=O)(=O)Nc2cccc3c2O[C@H](CN(C)S(=O)(=O)c2cn(C)cn2)[C@H](C)CN([C@H](C)CO)C3=O)cc1`, the inhibition is 21.4%.

As to `C[C@H]1CN([C@@H](C)CO)C(=O)c2cc(NC(=O)Nc3ccccc3)ccc2O[C@H]1CN(C)S(C)(=O)=O`, the inhibition is -21%.

Regarding `C[C@H](CO)N1C[C@H](C)[C@H](CN(C)S(=O)(=O)c2ccccc2)Oc2c(NC(=O)Nc3ccccc3)cccc2C1=O`, the inhibition was 14.8%.

On to `CC[C@]1(O)C[C@@H]2CN(CCc3c([nH]c4ccccc34)[C@@](C(=O)OC)(c3cc4c(cc3OC)N(C)[C@H]3[C@@](O)(C(=O)OC)[C@H](OC(C)=O)[C@]5(CC)C=CCN6CC[C@]43[C@@H]65)C2)C1`, for which the inhibition is 88.5% (active).

As to `CCOC(=O)c1nnn2c1nc(N1CCN(c3ccccc3)CC1)c1ccccc12`, the inhibition is 37.6%.

`C[C@H](CO)N1C[C@H](C)[C@H](CN(C)C(=O)Nc2ccc(C(F)(F)F)cc2)Oc2ccc(N(C)C)cc2CC1=O`: the inhibition was -27.1%.

Regarding `Cc1ccc(S(=O)(=O)N(C)C[C@@H]2Oc3c(NC(=O)Nc4c(C)noc4C)cccc3C(=O)N([C@@H](C)CO)C[C@@H]2C)cc1`, the inhibition was -32.7%.

`Cc1ccc(S(=O)(=O)Nc2ccc3c(c2)C(=O)N([C@H](C)CO)C[C@H](C)[C@H](CN(C)S(=O)(=O)c2ccc(F)cc2)OCCCC[C@@H](C)O3)cc1`: the inhibition was -17.8%.

In the case of `CCN1C(=O)c2cccc3c(NC(=S)NC(=O)c4ccccc4)ccc1c23`, the inhibition is 86.3% (active).

On to `COC(NC(=O)c1ccccc1)(C(F)(F)F)C(F)(F)F`, for which the inhibition is -45.7%.

`C=C1C(=O)O[C@H]2C3=C(C)C[C@H](OC(C)=O)C[C@]3(C)CC[C@@H]12`: the inhibition is -2.37%.

Take `Oc1ccc(-n2cccc2)cc1`: the inhibition was 30.8%.

On to `Cc1ccc(Nc2nc(C)cc(C)c2C(N)=O)cc1`, for which the inhibition is -37.3%.

As to `Cc1ccc(S(=O)(=O)N(C)C[C@@H]2Oc3c(NC(=O)Nc4ccccc4)cccc3C(=O)N([C@H](C)CO)C[C@H]2C)cc1`, the inhibition is -14.6%.

Turning to `O=C(Nc1ccccc1)Nc1cc(C2CC2)nn1-c1ccccc1`, the inhibition was -37.7%.

`CC1(C)CC[C@]2(C(=O)O[C@@H]3O[C@H](CO)[C@@H](O)[C@H](O)[C@H]3O)CC[C@]3(C)C(=CCC4[C@@]5(C)CC[C@H](O[C@@H]6O[C@H](C(=O)O)[C@@H](O[C@@H]7OC[C@H](O)[C@H](O)[C@H]7O)[C@H](O)[C@H]6O)C(C)(C)C5CC[C@]43C)C2C1` (stereo partly drawn): the inhibition is 35.4%.

Regarding `C[C@H](CO)N1C[C@H](C)[C@@H](CN(C)C(=O)Nc2ccc3c(c2)OCO3)Oc2c(cccc2N(C)C)C1=O`, the inhibition was -27%.

Regarding `C[C@@H]1CN([C@H](C)CO)C(=O)Cc2cc(N(C)C)ccc2O[C@H]1CN(C)S(C)(=O)=O`, the inhibition is -5.86%.

As to `CCC/C=C/C(=O)OC1C(O)C23C(O)OC4(CCC5C6(C)CCC(OC7OC(C(=O)O)C(O)C(OC8OC(CO)C(O)C(O)C8OC8OC(C)C(O)C(O)C8OC8OCC(O)C(O)C8O)C7OC7OC(CO)C(O)C(O)C7O)C(C)(C)C6CCC5(C)C4(C)CC2OC(C)=O)C3CC1(C)C` (stereo not drawn), the inhibition is 104% (active).

Consider `C[C@@H]1CN([C@H](C)CO)C(=O)Cc2cc(NC(=O)Cn3cnnn3)ccc2O[C@H]1CN(C)CC1CCCCC1`, for which the inhibition is -28.8%.

With `COC(=O)C1=CO[C@@H](O[C@@H]2O[C@H](CO)[C@@H](O)[C@H](O)[C@H]2O)[C@@H]2[C@@](C)(O)[C@@H](OC(=O)/C=C/c3ccc(OC)c(OC)c3)C[C@]12O`, the inhibition was 3.81%.

Take `Cc1noc(C)c1NC(=O)Nc1cccc2c1O[C@H](CN(C)S(C)(=O)=O)[C@H](C)CN([C@H](C)CO)C2=O`: the inhibition was -13.4%.

Turning to `COC(=O)c1sc(SC)c(-c2ccn(S(=O)(=O)c3ccc(Cl)cc3)n2)c1C`, the inhibition is 14.7%.

For `CC1(C)CC[C@]2(C(=O)O)CC[C@]3(C)C(=CCC4[C@@]5(C)CC[C@H](OC6O[C@H](CO)[C@@H](O)[C@H](O[C@@H]7O[C@H](CO)[C@@H](O)[C@H](O)[C@H]7O)[C@H]6O)C(C)(C)C5CC[C@]43C)[C@@H]2C1` (stereo partly drawn), the inhibition was 107% (active).

Turning to `CCCC(=O)Nc1ncnc2c1ncn2C1O[C@@H]2COP(=O)(O)O[C@H]2[C@H]1OC(=O)CCC` (stereo partly drawn), the inhibition is -62.8%.

In the case of `C[C@H]1CN([C@@H](C)CO)C(=O)Cc2cc(NS(=O)(=O)c3cccs3)ccc2O[C@H]1CN(C)Cc1ccncc1`, the inhibition is -17.7%.

As for `C[C@H]1CN([C@@H](C)CO)C(=O)c2cccc(NC(=O)Nc3ccccc3)c2O[C@H]1CN(C)S(=O)(=O)c1ccc(Cl)cc1`, the inhibition was 108% (active).

Regarding `CC(C)NC(=O)N(C)C[C@H]1Oc2c(NC(=O)c3ccncc3)cccc2C(=O)N([C@@H](C)CO)C[C@H]1C`, the inhibition was 10.7%.

In the case of `Cc1ccc(S(=O)(=O)N(C)C[C@@H]2Oc3c(NC(=O)C4CC4)cccc3C(=O)N([C@H](C)CO)C[C@H]2C)cc1`, the inhibition is -12.6%.

`C/C=C(/C)C(=O)O[C@H]1CC(C)(C)C[C@H]2C3=CCC4[C@@]5(C)CC[C@H](O[C@@H]6O[C@H](C(=O)O)[C@@H](O[C@@H]7O[C@H](CO)[C@H](O)[C@H](O)[C@H]7O[C@@H]7O[C@H](CO)[C@@H](O)[C@H](O)[C@H]7O)[C@H](O)[C@H]6O[C@@H]6O[C@@H](C)[C@H](O)[C@@H](O)[C@H]6O)C(C)(C)C5CC[C@@]4(C)[C@]3(C)[C@@H](OC(C)=O)[C@@H](O)[C@@]12COC(C)=O` (stereo partly drawn): the inhibition is 97.7% (active).

As to `C[C@@H]1CCCCO[C@@H](CN(C)C(=O)CCC(F)(F)F)[C@@H](C)CN([C@H](C)CO)C(=O)c2cc(NC(=O)Nc3ccccc3)ccc2O1`, the inhibition was -0.845%.

On to `O=C1C=C(SCC(=O)c2ccccc2)SC(c2ccc(Cl)cc2)C1` (stereo not drawn), for which the inhibition was 82.7% (active).

`C[C@H]1CN([C@@H](C)CO)C(=O)c2cccc(NC(=O)c3ccncc3)c2O[C@H]1CN(C)C`: the inhibition was -21.4%.

In the case of `O=C(CCCCn1cnc2ccccc21)c1ccccc1`, the inhibition is -10.1%.

In the case of `Cc1ccc(NC(=O)CC(=O)Nc2ccc(C)cc2)cc1`, the inhibition was -21.5%.

Consider `COc1ccc(S(=O)(=O)N(C)C[C@@H]2Oc3ccc(NC(=O)CCN4CCOCC4)cc3CC(=O)N([C@@H](C)CO)C[C@@H]2C)cc1`, for which the inhibition was 12.6%.

As for `C=C1CCC2C(C)(C)C(O)CCC2(C)C1CC/C(C)=C/C(=O)O` (stereo not drawn), the inhibition was 4.62%.

Regarding `O=C(NCCN1CCCCC1)Nc1cccc2ccccc12`, the inhibition was 48.1%.

`CC1OC(OC2C(OC3C(O[C@H]4CC[C@@]5(C)C(CC[C@]6(C)C5CC=C5[C@@H]7CC(C)(C)C[C@@H](O)[C@]7(C)CC[C@]56C)C4(C)C)OC(C(=O)O)C(O)C3O)OC(CO)C(O)C2O)C(O)C(O)C1O` (stereo partly drawn): the inhibition is 7.2%.

In general, inhibition refers to the change of the read-out against control, counted positive when it falls.
